# Measurements as given in ChEMBL document CHEMBL3988442, “University of Dundee, Small-Polar-MMV Screening Library” (2021).
# Molecular target: T1, Methionyl-tRNA synthetase, putative (Leishmania donovani (strain BPK282A1)) (UniProt E9BF75)
# T1 sequence (whole entry): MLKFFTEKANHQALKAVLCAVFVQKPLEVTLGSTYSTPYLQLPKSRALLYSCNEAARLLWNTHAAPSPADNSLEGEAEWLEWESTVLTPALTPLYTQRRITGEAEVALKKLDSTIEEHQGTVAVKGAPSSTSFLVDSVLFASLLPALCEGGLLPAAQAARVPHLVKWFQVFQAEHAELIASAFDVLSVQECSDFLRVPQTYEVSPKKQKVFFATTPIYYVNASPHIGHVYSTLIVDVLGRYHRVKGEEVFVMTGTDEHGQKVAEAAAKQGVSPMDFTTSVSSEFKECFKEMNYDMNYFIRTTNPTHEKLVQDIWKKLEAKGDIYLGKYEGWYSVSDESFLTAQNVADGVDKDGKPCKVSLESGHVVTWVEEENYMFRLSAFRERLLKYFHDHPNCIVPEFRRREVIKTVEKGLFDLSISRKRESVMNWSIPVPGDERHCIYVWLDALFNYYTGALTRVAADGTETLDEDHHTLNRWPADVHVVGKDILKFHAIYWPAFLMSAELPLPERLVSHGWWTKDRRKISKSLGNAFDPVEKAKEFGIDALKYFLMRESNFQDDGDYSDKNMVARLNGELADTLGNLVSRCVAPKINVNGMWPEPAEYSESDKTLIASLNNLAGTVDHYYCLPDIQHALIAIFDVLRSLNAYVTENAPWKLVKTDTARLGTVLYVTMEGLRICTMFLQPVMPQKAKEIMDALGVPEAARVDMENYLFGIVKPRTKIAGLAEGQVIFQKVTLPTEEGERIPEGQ
# Assay: Leishmania donovani Methionine tRNA synthetase (LdMetRS):v7. Dose response assay
# Type: functional
# Design: conc 80 nM, time 150 minutes
compound,measurement,setting,value
CC(=O)N1CCCC(NC(=O)c2ccc3ccc(N4CCN(S(C)(=O)=O)CC4)n3c2)C1 (centres undefined),PXC50,"BOTTOM 3.656156878, HILLSLOPE 2.486754691, MAX_EFFECT 66.17915905, TOP 66.88204214",4.81
same,PXC50,"BOTTOM -4.526143978, HILLSLOPE 1.702686974, MAX_EFFECT 60.76555024, TOP 62.80104332",5
CS(=O)(=O)N1CCN(CC2OB(O)c3ccccc32)CC1 (centres undefined),PXC50,MAX_EFFECT 11.13207547,< 4
same,PXC50,MAX_EFFECT 15.06849315,< 4
COc1ccc(-c2nc3c([nH]2)CCNC3C(=O)O)c2ccc(C)nc12 (centres undefined),PXC50,"BOTTOM 1.718114205, HILLSLOPE 1.017534888, MAX_EFFECT 58.69565217, TOP 100.0",4.17
same,PXC50,"BOTTOM 3.702697872, HILLSLOPE 1.816429842, MAX_EFFECT 76.89768977, TOP 100.0",4.25
same,PXC50,"BOTTOM -10.20592251, HILLSLOPE 0.737543358, MAX_EFFECT 64.87455197, TOP 100.0",4.33
COCCN1CCN(c2ccc3ccc(C(=O)NC4CC4)cn23)CC1,PXC50,MAX_EFFECT 43.53741497,< 4
same,PXC50,MAX_EFFECT 48.22429907,< 4
NC(=O)c1cccnc1Nc1cccc(S(N)(=O)=O)c1,PXC50,MAX_EFFECT 5.69259962,< 4
same,PXC50,MAX_EFFECT 12.33480176,< 4
same,PXC50,MAX_EFFECT 15.08264463,< 4
O=C(c1cc[nH]n1)N1CCC(F)(F)C2(CCN(c3ccccn3)C2)C1 (centres undefined),PXC50,MAX_EFFECT 8.450704225,< 4
same,PXC50,MAX_EFFECT 10.92592593,< 4
CN(C)CCNc1nc(Nc2ccc(F)c(F)c2)nc2c1cnn2C,PXC50,"BOTTOM 0.475518208, HILLSLOPE 0.90804468, MAX_EFFECT 68.49315068, TOP 100.0593914",4.37
same,PXC50,"BOTTOM 1.11826122, HILLSLOPE 1.149142478, MAX_EFFECT 65.47169811, TOP 85.8972695",4.44
same,PXC50,"BOTTOM 3.189178936, HILLSLOPE 1.201155954, MAX_EFFECT 69.44971537, TOP 84.11641449",4.53
NC(=O)C1CCN(c2cncc(-n3cccn3)n2)CC1,PXC50,MAX_EFFECT 1.936619718,< 4
same,PXC50,MAX_EFFECT 4.750593824,< 4
NS(=O)(=O)c1cccnc1Nc1cccc(C(F)(F)F)c1,PXC50,MAX_EFFECT 8.810572687,< 4
same,PXC50,MAX_EFFECT 8.888888889,< 4
same,PXC50,MAX_EFFECT 15.90909091,< 4
CNc1cc(-c2cccc(CN)c2)c2cc[nH]c2n1,PXC50,"BOTTOM 0.988395417, HILLSLOPE 1.522848712, MAX_EFFECT 89.26174497, TOP 100.0",4.55
same,PXC50,"BOTTOM -0.303339397, HILLSLOPE 1.457263574, MAX_EFFECT 90.27777778, TOP 100.0",4.5
same,PXC50,"BOTTOM -1.705392775, HILLSLOPE 1.008817214, MAX_EFFECT 54.59272097, TOP 100.0",4.07
COc1ccc2c(c1)COB2O,PXC50,MAX_EFFECT 5.094339623,< 4
same,PXC50,MAX_EFFECT 9.589041096,< 4
CC(C)NC(=O)c1ccc2ccc(N3CCN(S(C)(=O)=O)CC3)n2c1,PXC50,"BOTTOM 1.200641937, HILLSLOPE 2.342552546, MAX_EFFECT 57.54716981, TOP 55.68048652",4.88
same,PXC50,"BOTTOM 2.289724742, HILLSLOPE 1.802731874, MAX_EFFECT 51.59817352, TOP 52.80479707",4.95
COC(=O)CNc1nc(Nc2ccc(F)c(F)c2)nc2c1cnn2C,PXC50,"BOTTOM 3.451309233, HILLSLOPE 1.311155922, MAX_EFFECT 92.63657957, TOP 92.51088835",5.87
same,PXC50,"BOTTOM -7.309973035, HILLSLOPE 0.885022203, MAX_EFFECT 95.56840077, TOP 99.22229829",5.83
same,PXC50,"BOTTOM -8.727655422, HILLSLOPE 0.982384922, MAX_EFFECT 94.42060086, TOP 95.2064332",5.96
Cc1nc(-c2cc(Cl)c3c(c2)CC(CN)O3)c[nH]1 (centres undefined),PXC50,MAX_EFFECT 32.65306122,< 4
same,PXC50,MAX_EFFECT 37.68115942,< 4
same,PXC50,MAX_EFFECT 41.5061296,< 4
CC(C)CCNc1nnc(C(C)C)s1,PXC50,MAX_EFFECT 4.081632653,< 4
same,PXC50,MAX_EFFECT 6.479859895,< 4
same,PXC50,MAX_EFFECT 7.971014493,< 4
Cc1nc(NCCC(C)C)c2c3c(sc2n1)CCCC3,PXC50,MAX_EFFECT 30.4,< 4
same,PXC50,MAX_EFFECT 33.86243386,< 4
Cc1cc(Nc2ccc(F)c(F)c2)nc(NCCO)n1,PXC50,"BOTTOM -0.152929864, HILLSLOPE 0.883857243, MAX_EFFECT 83.3655706, TOP 93.53791092",5.04
same,PXC50,"BOTTOM -2.585097693, HILLSLOPE 0.96868989, MAX_EFFECT 84.50413223, TOP 95.81491094",4.9
same,PXC50,"BOTTOM -4.028659836, HILLSLOPE 0.891804294, MAX_EFFECT 83.70044053, TOP 100.2402145",4.82
CCOC(=O)CCN(C)c1nc(C)nc2sc(-c3ccccc3)cc12,PXC50,MAX_EFFECT 45.45454545,< 4
same,PXC50,MAX_EFFECT 46.44808743,< 4
Cc1ncc(CCNc2nc(Nc3ccc(F)c(F)c3)nc3c2cnn3C)s1,PXC50,MAX_EFFECT 15.8490566,< 4
same,PXC50,MAX_EFFECT 21.03004292,< 4
same,PXC50,MAX_EFFECT 21.85273159,< 4
O=C(O)C1CCCN1c1nc(-c2ccc(Cl)cc2)cc(C(F)(F)F)n1 (centres undefined),PXC50,MAX_EFFECT 7.310704961,< 4
same,PXC50,MAX_EFFECT 9.138381201,< 4
O=S(=O)(NCC1CC1)c1cccnc1Nc1cccc(C(F)(F)F)c1,PXC50,MAX_EFFECT 6.072106262,< 4
same,PXC50,MAX_EFFECT 13.21585903,< 4
same,PXC50,MAX_EFFECT 16.32231405,< 4
NCC1CCN(C2CCN(c3ccc(-c4ccco4)cc3)CC2)C1 (centres undefined),PXC50,"BOTTOM 4.43866672, HILLSLOPE 0.884621075, MAX_EFFECT 64.49275362, TOP 100.0",4.31
same,PXC50,"BOTTOM 4.60090898, HILLSLOPE 1.046241477, MAX_EFFECT 65.98639456, TOP 92.93543159",4.34
same,PXC50,"BOTTOM 4.64806131, HILLSLOPE 0.783599422, MAX_EFFECT 54.46584939, TOP 100.0",4.09
NS(=O)(=O)c1cc(Cl)cc(Cl)c1,PXC50,MAX_EFFECT 24.26470588,< 3
same,PXC50,MAX_EFFECT 31.80778032,< 3
same,PXC50,MAX_EFFECT 47.99235182,< 2.7
CS(=O)(=O)N1CCN(c2ccc3ccc(C(=O)NCCO)cn23)CC1,PXC50,MAX_EFFECT 34.44976077,< 4
same,PXC50,MAX_EFFECT 46.06946984,< 4
O=C1NCC(c2ccc(F)cc2)Cc2[nH]c(CCN3CCCC3)nc21 (centres undefined),PXC50,"BOTTOM 0.586623965, HILLSLOPE 0.960788857, MAX_EFFECT 61.0738255, TOP 100.0",4.15
same,PXC50,"BOTTOM 2.860481636, HILLSLOPE 1.198642369, MAX_EFFECT 65.27777778, TOP 100.0",4.21
same,PXC50,"BOTTOM -5.455719139, HILLSLOPE 0.971400426, MAX_EFFECT 59.44540728, TOP 100.0",4.18
Cc1nc(NCCCN2CCC(O)CC2)c2c(-c3cccs3)csc2n1,PXC50,MAX_EFFECT 4.325699746,< 4
same,PXC50,MAX_EFFECT 7.808564232,< 4
Cn1ncc2c(NCCO)nc(NCCS(C)(=O)=O)nc21,PXC50,MAX_EFFECT 5.936073059,< 4
same,PXC50,MAX_EFFECT 10.75471698,< 4
same,PXC50,MAX_EFFECT 32.3699422,< 4
